{"source": "PubChem BioAssay", "key": {"[1]": {"target": "Mitogen-activated protein kinase 7 (Homo sapiens) (UniProt Q13164)", "sequence (Q13164 whole entry, looked up, the tested form may be a part)": "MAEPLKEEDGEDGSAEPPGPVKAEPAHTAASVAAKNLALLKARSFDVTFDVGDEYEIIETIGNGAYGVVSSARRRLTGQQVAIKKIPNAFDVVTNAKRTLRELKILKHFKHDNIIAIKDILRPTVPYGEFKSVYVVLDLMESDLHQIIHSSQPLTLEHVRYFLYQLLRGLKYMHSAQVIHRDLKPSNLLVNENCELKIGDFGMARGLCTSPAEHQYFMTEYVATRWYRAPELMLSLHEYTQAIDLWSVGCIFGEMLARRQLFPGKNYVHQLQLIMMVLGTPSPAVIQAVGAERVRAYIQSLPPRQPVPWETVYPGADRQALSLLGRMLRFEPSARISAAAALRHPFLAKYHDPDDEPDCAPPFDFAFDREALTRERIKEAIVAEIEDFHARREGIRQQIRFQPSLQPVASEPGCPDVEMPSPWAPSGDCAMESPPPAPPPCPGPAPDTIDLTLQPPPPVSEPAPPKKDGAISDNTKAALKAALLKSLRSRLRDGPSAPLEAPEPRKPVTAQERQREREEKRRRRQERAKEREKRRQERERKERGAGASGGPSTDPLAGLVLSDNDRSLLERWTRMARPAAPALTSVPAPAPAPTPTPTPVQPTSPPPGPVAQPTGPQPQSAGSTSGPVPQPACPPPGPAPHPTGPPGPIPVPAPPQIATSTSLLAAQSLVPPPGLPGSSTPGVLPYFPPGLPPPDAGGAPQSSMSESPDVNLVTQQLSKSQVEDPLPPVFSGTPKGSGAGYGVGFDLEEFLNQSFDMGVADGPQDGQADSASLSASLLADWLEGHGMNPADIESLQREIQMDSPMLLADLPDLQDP", "assay": "ERK5 transactivation activators in reporter cells, primary screen, cell-based, HTS (AID 1508626;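 active means luciferase signal above three times the same-plate solvent-only control wells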;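 further: luciferase driven by Gal4-ERK5 fusion binding five Gal4 sites before minimal TATA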)", "details": "HeLa Gal4-ERK5 transactivation, 18 h, at 5 µM, stronger effect = higher value"}, "[2]": {"target": "NAD(+) hydrolase SARM1 (Homo sapiens) (UniProt Q6SZW1)", "sequence (Q6SZW1 whole entry, looked up)": "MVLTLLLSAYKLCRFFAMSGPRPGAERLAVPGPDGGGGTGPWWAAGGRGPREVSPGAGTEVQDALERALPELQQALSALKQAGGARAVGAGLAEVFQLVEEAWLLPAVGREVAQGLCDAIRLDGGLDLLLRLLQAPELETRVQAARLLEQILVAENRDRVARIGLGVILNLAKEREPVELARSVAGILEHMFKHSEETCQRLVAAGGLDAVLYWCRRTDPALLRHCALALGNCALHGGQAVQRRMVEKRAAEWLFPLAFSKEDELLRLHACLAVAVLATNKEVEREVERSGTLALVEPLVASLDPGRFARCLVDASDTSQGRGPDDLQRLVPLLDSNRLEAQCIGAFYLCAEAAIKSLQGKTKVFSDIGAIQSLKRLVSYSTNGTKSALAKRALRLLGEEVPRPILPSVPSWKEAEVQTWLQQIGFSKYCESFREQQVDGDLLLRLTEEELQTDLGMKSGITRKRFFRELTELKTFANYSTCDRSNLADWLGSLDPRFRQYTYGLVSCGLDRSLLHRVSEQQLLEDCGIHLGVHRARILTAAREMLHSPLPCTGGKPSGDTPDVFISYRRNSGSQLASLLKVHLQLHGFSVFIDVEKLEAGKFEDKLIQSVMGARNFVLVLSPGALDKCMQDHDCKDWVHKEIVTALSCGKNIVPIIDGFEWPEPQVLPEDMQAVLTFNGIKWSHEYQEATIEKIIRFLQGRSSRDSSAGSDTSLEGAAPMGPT", "assay": "SARM1 TIR NADase inhibitors, cell lysate, NAD-Glo luminescence (AID 1508614;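 active means compound whose remaining NAD level is above about 45 nM, limit read from the data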)", "details": "SAM-TIR HEK293T lysate NADase, at 1 µM, stronger effect = higher value"}, "[3]": {"assay": "LFS_MB_P medulloblastoma growth inhibition, cell-based, chromothripsis tumors, cisplatin or BGB combos (AID 1671449);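 further: cells exposed for 96 hours; 0% = vehicle DMSO and 100% = killing by high DMSO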", "details": "LFS_MB_P medulloblastoma cells"}, "[4]": {"assay": "HDN33 neuroblastoma growth inhibition, cell-based, chromothripsis tumors, cisplatin or BGB combos (AID 1671450);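 further: cells exposed to compound for four days; 0% = vehicle DMSO and 100% = cell killing by high DMSO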", "details": "HDN33 neuroblastoma cells, stronger effect = higher value"}, "[5]": {"assay": "ICB984 medulloblastoma cell growth inhibition, synergistic combos for chromothripsis tumors, cisplatin or BGB combos (AID 1671451; call rule not given here;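 further: cells exposed for 96 hours before readout; 0% = vehicle DMSO and 100% = killing by high DMSO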)", "details": "ICB984 medulloblastoma cells, drug combinations, stronger effect = higher value"}, "[6]": {"assay": "LFS_MB_1R medulloblastoma cell growth inhibition, synergistic combos for chromothripsis tumors, cisplatin or BGB combos (AID 1671452);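 further: cells exposed for 96 hours before readout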", "details": "LFS_MB_1R medulloblastoma cells, stronger effect = higher value"}, "[7]": {"assay": "HTB85 osteosarcoma cell growth inhibition, synergistic combos for chromothripsis tumors, BGB or cisplatin IC20 combos (AID 1671453);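 further: cells exposed for 96 hours before readout; 0% = vehicle DMSO and 100% = high DMSO killing control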", "details": "HTB85 osteosarcoma cells, drug combinations, stronger effect = higher value"}, "[8]": {"assay": "CRL2098 osteosarcoma cell growth inhibition, synergistic combos for chromothripsis tumors, BGB or cisplatin IC20 combos (AID 1671454);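 further: cells exposed for 96 h before readout; 0% = vehicle DMSO and 100% = killing by high DMSO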", "details": "CRL2098 osteosarcoma cells, drug combinations, stronger effect = higher value"}, "[9]": {"assay": "HD-MB03 medulloblastoma cell growth inhibition, synergistic combos for chromothripsis tumors, BGB or cisplatin IC20 combos (AID 1671455; in the data active means inhibition above about 83%;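 further: 0% = vehicle DMSO and 100% = high DMSO as cytotoxic control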)", "details": "HD-MB03 medulloblastoma cells, stronger effect = higher value"}, "[10]": {"assay": "MDA-MB-436 breast carcinoma cell growth inhibition, synergistic combos for chromothripsis tumors, BGB or cisplatin combos (AID 1671458; call rule not given here;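 further: cells exposed for 96 hours; 0% = vehicle DMSO and 100% = killing by high DMSO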)", "details": "MDA-MB-436 breast carcinoma growth inhibition, drug combinations, stronger effect = higher value"}, "[11]": {"assay": "growth inhibition of BT084 medulloblastoma cells, cell-based, ICGC_MB145, cisplatin and BGB IC40 combos (AID 1671461);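 further: cells exposed to drugs for 96 hours; 0% = vehicle DMSO and 100% = high DMSO full killing control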", "details": "drug combinations, stronger effect = higher value"}, "[12]": {"assay": "growth inhibition of RCMB18 medulloblastoma cells, cell-based, cisplatin and BGB IC40 combos (AID 1671462);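 further: cells exposed to compound for four days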", "details": "stronger effect = higher value"}, "[13]": {"assay": "growth inhibition of CRL1545 osteosarcoma cells, cell-based, cisplatin and BGB IC20 combos (AID 1671464);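 further: cells exposed to compound for 96 hours before readout; 0% = vehicle DMSO and 100% = high DMSO killing control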", "details": "stronger effect = higher value"}, "[14]": {"details": "measured here: combination with BGB IC40, at 0.05 µM"}, "[15]": {"details": "measured here: with BGB IC20 combination, at 0.5 µM"}, "[16]": {"details": "measured here: with cisplatin IC20 combination, at 0.5 µM"}, "[17]": {"details": "measured here: combination with cisplatin, at 0.5 µM"}}, "note": "Active and inactive are the calls of the source. Unless noted, no stated cut-off is given here; in the data, active means inhibition above about 80%; inactive means the rest."}
{"smiles": "COC(=O)C[C@H]1C(C)(C)C(=O)[C@@H]2CC3=C(CC[C@]4(C)C3=CC(=O)O[C@H]4c3ccoc3)[C@@]1(C)C2=O", "values": [{"measurement": "luciferase signal", "setting": "[1]", "value": "24 AU (inactive)"}]}
{"smiles": "CC[C@H]1OC(=O)C[C@@H](O)[C@H](C)[C@@H](O[C@@H]2O[C@H](C)[C@@H](O)[C@H](N(C)C)[C@H]2O)[C@@H](CCN2C[C@H](C)C[C@H](C)C2)C[C@@H](C)C(=O)/C=C/C(C)=C/[C@@H]1CO[C@@H]1O[C@H](C)[C@@H](O)[C@@H](OC)[C@H]1OC", "values": [{"measurement": "remaining NAD", "setting": "[2]", "value": "10 nM (inactive)"}, {"measurement": "luciferase signal", "setting": "[1]", "value": "36 AU (inactive)"}]}
{"smiles": "Cn1nnnc1SCC1=C(C(=O)O)N2C(=O)[C@@H](NC(=O)[C@H](OC=O)c3ccccc3)[C@H]2SC1", "values": [{"measurement": "remaining NAD", "setting": "[2]", "value": "10 nM (inactive)"}, {"measurement": "luciferase signal", "setting": "[1]", "value": "16 AU (inactive)"}]}
{"smiles": "C=CC1=C(C)C2=CC3=NC(=C(CC(=O)O)C4=NC(=C(C)C4=C(O)O)C=c4[nH]c(c(C)c4CC)=CC1=N2)C(CCC(=O)O)C3C", "note": "(configuration not stated)", "values": [{"measurement": "remaining NAD", "setting": "[2]", "value": "10 nM (inactive)"}, {"measurement": "inhibition", "setting": "[3]; at 0.5 µM, stronger effect = higher value", "value": "-22.2% (inactive)"}, {"measurement": "inhibition", "setting": "[3]; measured here: combination with BGB IC20, at 0.005 µM", "value": -27.4, "unit": "%"}, {"measurement": "inhibition", "setting": "[3]; measured here: combination with BGB IC40, at 0.005 µM", "value": -20.4, "unit": "%"}, {"measurement": "inhibition", "setting": "[3]; [14]", "value": -7.95, "unit": "%"}, {"measurement": "inhibition", "setting": "[3]; measured here: combination with cisplatin, at 0.5 µM, stronger effect = higher value", "value": -18.8, "unit": "%"}, {"measurement": "inhibition", "setting": "[3]; measured here: combination with cisplatin, at 5 µM, stronger effect = higher value", "value": -59.6, "unit": "%"}, {"measurement": "inhibition", "setting": "[4]; BGB combo, at 5 µM", "value": -5.94, "unit": "%"}, {"measurement": "inhibition", "setting": "[4]; at 0.5 µM", "value": "-6.06% (inactive)"}, {"measurement": "inhibition", "setting": "[4]; cisplatin combo, at 5 µM", "value": 3.3, "unit": "%"}, {"measurement": "inhibition", "setting": "[4]; [15]", "value": -2.85, "unit": "%"}, {"measurement": "inhibition", "setting": "[4]; [16]", "value": 8.33, "unit": "%"}, {"measurement": "inhibition", "setting": "[4]; single agent, at 5 µM", "value": 10.4, "unit": "%"}, {"measurement": "inhibition", "setting": "[5]; BGB IC20 combo, at 0.005 µM", "value": -23.1, "unit": "%"}, {"measurement": "inhibition", "setting": "[5]; BGB IC40 combo, at 0.005 µM", "value": -25.1, "unit": "%"}, {"measurement": "inhibition", "setting": "[5]; BGB IC40 combo, at 0.05 µM", "value": -20, "unit": "%"}, {"measurement": "inhibition", "setting": "[5]; at 0.5 µM", "value": "-26.5% (inactive)"}, {"measurement": "inhibition", "setting": "[5]; cisplatin combo, at 0.05 µM", "value": -20, "unit": "%"}, {"measurement": "inhibition", "setting": "[5]; cisplatin combo, at 0.5 µM", "value": -42.5, "unit": "%"}, {"measurement": "inhibition", "setting": "[5]; cisplatin combo, at 5 µM", "value": -25.5, "unit": "%"}, {"measurement": "inhibition", "setting": "[5]; measured here: 5 uM single agent, at 5 µM", "value": 5.39, "unit": "%"}, {"measurement": "inhibition", "setting": "[6]; at 0.5 µM", "value": "-18.3% (inactive)"}, {"measurement": "inhibition", "setting": "[6]; [14]", "value": -22.1, "unit": "%"}, {"measurement": "inhibition", "setting": "[6]; [17]", "value": -13.2, "unit": "%"}, {"measurement": "inhibition", "setting": "[6]; measured here: combination with cisplatin, at 5 µM", "value": -2.96, "unit": "%"}, {"measurement": "inhibition", "setting": "[7]; at 0.5 µM", "value": "-16.7% (inactive)"}, {"measurement": "inhibition", "setting": "[7]; measured here: with BGB IC20, at 0.5 µM", "value": -29.2, "unit": "%"}, {"measurement": "inhibition", "setting": "[7]; measured here: with BGB IC20, at 5 µM", "value": -11.5, "unit": "%"}, {"measurement": "inhibition", "setting": "[7]; measured here: with cisplatin IC20, at 0.5 µM", "value": -27.9, "unit": "%"}, {"measurement": "inhibition", "setting": "[7]; measured here: with cisplatin IC20, at 5 µM", "value": -1.9, "unit": "%"}, {"measurement": "inhibition", "setting": "[7]; single agent, at 5 µM", "value": 1.12, "unit": "%"}, {"measurement": "inhibition", "setting": "[8]; at 0.5 µM", "value": "-39.9% (inactive)"}, {"measurement": "inhibition", "setting": "[8]; measured here: combination with BGB at IC20, at 0.5 µM", "value": -14.4, "unit": "%"}, {"measurement": "inhibition", "setting": "[8]; measured here: combination with cisplatin at IC20, at 0.5 µM", "value": -71.5, "unit": "%"}, {"measurement": "inhibition", "setting": "[9]; at 0.5 µM", "value": "-9.12% (inactive)"}, {"measurement": "inhibition", "setting": "[9]; measured here: combo with BGB at IC20, at 0.5 µM", "value": -0.977, "unit": "%"}, {"measurement": "inhibition", "setting": "[9]; measured here: combo with cisplatin at IC20, at 0.5 µM", "value": -18.8, "unit": "%"}, {"measurement": "inhibition", "setting": "[10]; at 0.5 µM", "value": "-19% (inactive)"}, {"measurement": "inhibition", "setting": "[10]; measured here: BGB combination, at 0.5 µM", "value": -19.5, "unit": "%"}, {"measurement": "inhibition", "setting": "[10]; measured here: BGB combination, at 5 µM", "value": -14.7, "unit": "%"}, {"measurement": "inhibition", "setting": "[10]; measured here: cisplatin combination, at 0.5 µM", "value": -36.2, "unit": "%"}, {"measurement": "inhibition", "setting": "[10]; measured here: cisplatin combination, at 5 µM", "value": -11.5, "unit": "%"}, {"measurement": "inhibition", "setting": "[11]; at 0.5 µM", "value": "-4.34% (inactive)"}, {"measurement": "inhibition", "setting": "[11]; cisplatin combination, at 0.5 µM", "value": 3.74, "unit": "%"}, {"measurement": "inhibition", "setting": "[11]; cisplatin combination, at 5 µM", "value": -40.8, "unit": "%"}, {"measurement": "inhibition", "setting": "[11]; measured here: BGB IC40 combination 0.05 uM, at 0.05 µM", "value": -3.49, "unit": "%"}, {"measurement": "inhibition", "setting": "[11]; single agent, at 5 µM", "value": -10.5, "unit": "%"}, {"measurement": "inhibition", "setting": "[12]; at 0.5 µM", "value": "-15.6% (inactive)"}, {"measurement": "inhibition", "setting": "[12]; cisplatin combo, at 5 µM", "value": 30.7, "unit": "%"}, {"measurement": "inhibition", "setting": "[12]; measured here: BGB IC40 combination, at 0.05 µM", "value": -38.7, "unit": "%"}, {"measurement": "inhibition", "setting": "[12]; [17]", "value": -5.59, "unit": "%"}, {"measurement": "inhibition", "setting": "[12]; single agent, at 5 µM", "value": -26.5, "unit": "%"}, {"measurement": "inhibition", "setting": "[13]; at 0.5 µM", "value": "-23.9% (inactive)"}, {"measurement": "inhibition", "setting": "[13]; [15]", "value": 2.58, "unit": "%"}, {"measurement": "inhibition", "setting": "[13]; [16]", "value": -37.1, "unit": "%"}, {"measurement": "inhibition", "setting": "[13]; single agent, at 0.05 µM", "value": 3.9, "unit": "%"}, {"measurement": "inhibition", "setting": "[13]; single agent, at 5 µM", "value": 17, "unit": "%"}]}
